# Data reported in PubChem BioAssay (NCI).
# About 83,000 compounds went through this panel and 20% of them were active in at least one assay; those are over-represented in the sample as a whole.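 Plates (96-well) were seeded with cells, treated with compound at one concentration, and incubated for 48 hours before percent growth was determined.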 A number with no mark means an inactive call. The source made the active and inactive calls. How the source made its calls: active means growth percent below 10; inactive means the rest.
# Columns and labels:
# Experiment in all cases: NCI-60 one-dose screen, 48 h (100 = growth as untreated, 0 = no growth, -100 = all killed)
# Conditions in all cases: 10 µM unless noted
# NCI-H23 lung = system: NCI-H23 lung
# NCI-H226 lung = system: NCI-H226 lung
# NCI-H322M lung = system: NCI-H322M lung
# NCI-H460 lung = system: NCI-H460 lung
# HOP-92 NSCLC = system: HOP-92 NSCLC
# NCI-H522 lung = system: NCI-H522 lung
# A549/ATCC NSCLC = system: A549/ATCC NSCLC
# 786-0 renal = system: 786-0 renal
# COLO 205 colon = system: COLO 205 colon
# DU-145 prostate = system: DU-145 prostate
# K-562 leukemia = system: K-562 leukemia
# MALME-3M melanoma = system: MALME-3M melanoma
# MDA-MB-231 breast = system: MDA-MB-231 breast
# RXF 393 renal = system: RXF 393 renal
# SF-268 CNS = system: SF-268 CNS
# SF-295 CNS = system: SF-295 CNS
# SF-539 CNS = system: SF-539 CNS
# UACC-257 melanoma = system: UACC-257 melanoma
# M14 melanoma = system: M14 melanoma
# HOP-62 NSCLC = system: HOP-62 NSCLC
Compound,growth (NCI-H23 lung),growth (NCI-H226 lung),growth (NCI-H322M lung),growth (NCI-H460 lung),growth (HOP-92 NSCLC),growth (NCI-H522 lung),growth (A549/ATCC NSCLC),growth (786-0 renal),growth (COLO 205 colon),growth (DU-145 prostate),growth (K-562 leukemia),growth (MALME-3M melanoma),growth (MDA-MB-231 breast),growth (RXF 393 renal),growth (SF-268 CNS),growth (SF-295 CNS),growth (SF-539 CNS),growth (UACC-257 melanoma),growth (M14 melanoma),growth (HOP-62 NSCLC)
CCCCOc1nc2ccc(Cl)cc2cc1/C=C/C(=O)/C=C/c1ccc(Cl)cc1,79.8%,92.9%,95.7%,103%,87.1%,74.8%,84.4%,94.1%,62%,84.7%,57%,104%,86.5%,41.6%,81%,79.5%,100%,84%,18%,
COc1cc(-c2nc3sc(C)cn3c2/C=C2\C(=O)Nc3ccccc32)c(Br)c(OC)c1OC,74.4%,80.1%,55.8%,8.76% (active),44.2%,-10.6% (active),,22.9%,52.7%,46.9%,9.97% (active),26.3%,79.4%,13.4%,54.1%,21.8%,11.8%,79.4%,22.2%,
C[C@]12O[C@H]1[C@H](O)c1c(cc(O)c3c1C(=O)c1cccc(O)c1-3)C2=O,99%,85.7%,102%,99.1%,101%,87.8%,92.9%,104%,106%,111%,93.9%,100%,94%,123%,107%,102%,99.6%,89%,89.8%,
CCC1CN2C(=N1)c1ccccc1-c1cc(Cl)ccc12 (stereo not given),23.4%,-40.2% (active),28.3%,-18.9% (active),-12.2% (active),-28.5% (active),-21.7% (active),-35.4% (active),18.4%,17.4%,2.32% (active),-4.57% (active),47.9%,,25%,12%,17%,-28.8% (active),21.7%,
COc1ccc(-c2nn(-c3ccc(NC(=O)Nc4ccc(Cl)c(C(F)(F)F)c4)cc3)cc2-c2ccncc2)cc1Cl,6.3% (active),1.73% (active),32.7%,-28.2% (active),-22% (active),-2.66% (active),10.3%,-33.7% (active),-74.5% (active),20.5%,10.3%,2.95% (active),-52.1% (active),-68.3% (active),19%,-25.9% (active),-1.2% (active),-5.92% (active),-4.4% (active),
COc1ccc(/C=C/C(=O)c2ccc(-n3cc(CN4CCN(c5cc6c(cc5F)c(=O)c(C(=O)O)cn6C5CC5)CC4)nn3)cc2)cc1OC,50.6%,32.4%,52.6%,,,49.5%,15.7%,43.7%,60.9%,45.8%,7.81% (active),57.5%,55.4%,4.51% (active),59.5%,67.5%,7.09% (active),62%,28.2%,38.7%
O=C(Nc1cccc(-n2ccc3c(NC(=O)c4ccccc4)nccc32)c1)Nc1ccc(Cl)c(C(F)(F)F)c1,13%,21.7%,39.5%,-0.783% (active),2.86% (active),-51.5% (active),9.59% (active),-14.8% (active),-51.6% (active),-19.3% (active),3.03% (active),33.6%,13.7%,-41.7% (active),8.59% (active),-6.24% (active),8.31% (active),46.2%,2.96% (active),
